Source: PubChem BioAssay (several laboratories)
Compounds with a hit are over-represented: about 27% of the library has one in this group of screens.
CYP2C9 inh: blocks human cytochrome P450 2C9 | P11712 | CYP2C9 Supersomes, luciferin-H conversion, luminescence | inhibition, % at 5 µM | 20% of 96,000 active;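 active means blocking of liver enzyme CYP2C9 beyond about 50% at 5 µM, limit read from the data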
CYP2C19 inh: human CYP2C19 inhibition | P33261 | CYP2C19 Supersomes, luciferin-H EGE luminescence, 30 min | inhibition, % at 5 µM | 21% of 96,000 active | AID 778;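 active means CYP2C19 inhibition above a set limit at 5 µM in the primary screen, cut at about 50% in these data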;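 further: plate controls were negative control wells for no effect and 2.5 mM tranylcypromine positive control for full effect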
Target sequence (P33261 whole entry, looked up): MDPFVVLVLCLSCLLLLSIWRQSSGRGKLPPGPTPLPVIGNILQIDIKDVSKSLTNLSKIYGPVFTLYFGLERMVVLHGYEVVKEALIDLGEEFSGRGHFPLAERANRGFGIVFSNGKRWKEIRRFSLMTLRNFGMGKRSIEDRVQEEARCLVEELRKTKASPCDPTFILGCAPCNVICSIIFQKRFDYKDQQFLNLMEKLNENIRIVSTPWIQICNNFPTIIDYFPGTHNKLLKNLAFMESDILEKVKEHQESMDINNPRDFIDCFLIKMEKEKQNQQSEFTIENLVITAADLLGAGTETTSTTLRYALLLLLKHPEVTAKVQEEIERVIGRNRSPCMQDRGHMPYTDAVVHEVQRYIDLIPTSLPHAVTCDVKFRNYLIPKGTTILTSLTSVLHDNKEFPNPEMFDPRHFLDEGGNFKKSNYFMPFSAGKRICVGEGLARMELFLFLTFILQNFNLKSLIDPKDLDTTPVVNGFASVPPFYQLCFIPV
CYP2C9 activ: increases human cytochrome P450 2C9 activity. P11712. recombinant CYP2C9, luciferin-H conversion, luminescence; hits give high values; factor 1 = untreated enzyme, 0 = blocked. activation factor at 5 µM. 1.4% of 96,000 active;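 active means activation factor of 2 or more for CYP2C9 at a 5 µM dose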;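 further: 0 = sulfaphenazole-blocked wells and 1 = vehicle-only wells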
CYP2C19 act: increases human CYP2C19 enzyme activity. P33261. recombinant CYP2C19, luciferin-H EGE luminescence; hits give high values; 0 = fully inhibited enzyme, 1 = untreated enzyme. activation factor at 5 µM. 96,000 tested, under 10 active;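 active means activation factor of at least 2 at 5 µM in the primary screen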;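 further: 0 = wells with 2.5 mM tranylcypromine and 1 = vehicle-only wells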
Cav32 inh: human Cav3.2 channel inhibition, primary screen; B-score at 10 µM; O95180; Cav3.2-expressing cells, Fluo-4 calcium fluorescence FDSS; hits give low values; 4% of 100,000 active;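 active means single-dose well whose peak fluorescence ratio is a statistical outlier from its plate by either plate-standardised score or position-corrected B-score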
Active calls of the source: *; x = no result shown.

SMILES | CYP2C9 inh | CYP2C19 inh | CYP2C9 activ | CYP2C19 act | Cav32 inh
CCN(CC)C(=O)CSc1nnc(-c2ccccn2)n1-c1ccc(C)c(C)c1 | -1 | -5 | 1 | 1.1 | 1.6
CCC(=O)OCC(=O)c1c(N)n(Cc2ccccc2)c(=O)n(C)c1=O | 42 | 66* | 0.6 | 0.3 | 0.36
CCOC(=O)C1=C(CC)Nc2ccccc2N=C1NC(=O)c1ccc(S(=O)(=O)N(C)C)cc1 | 93* | 92* | 0.1 | 0.1 | 0.59
CC(C)(C)C1CCC2(CC1)Nc1cccc3cccc(c13)N2 | 80* | 96* | 0.2 | 0 | -2.4
CCC(C)NC(=O)C(Cc1ccccc1)NS(=O)(=O)c1cccc2nsnc12 (stereo not given) | 15 | 9 | 0.9 | 0.9 | 0.23
CCSc1nnc(NC(=O)CSc2nc3c(c(=O)n2-c2ccccc2OC)SCC3)s1 | x | x | x | x | 0.27
Cc1ccc2c(CC(=O)NCC3COc4ccccc4O3)coc2c1 (stereo not given) | 95* | 100* | 0 | 0 | -6.6*
Cn1c(O)c(C=NCC2CCNCC2)c(=O)n(C)c1=O | x | x | x | x | 1.6
O=C(NCCSc1ccc(Cl)cc1)c1ccco1 | 51* | 84* | 0.5 | 0.2 | -0.28
Cc1ccc(S(=O)(=O)NCC(=O)N(CC(=O)NCc2ccco2)Cc2ccc3c(c2)OCO3)cc1 | 28 | 31 | 0.7 | 0.7 | -5.1*
CC(=O)c1cccc(-n2nnnc2SCC(=O)Nc2cccc(NC(=O)c3ccco3)c2)c1 | 55* | 82* | 0.4 | 0.2 | -0.56
COc1ccc(C(=O)Nc2c(N)nc(SCC(=O)N3CCCCCC3)[nH]c2=O)cc1OC | x | x | x | x | 0.56
Cc1ccc2[nH]c3c(N4CCOCC4)ncnc3c2c1 | 33 | 12 | 0.7 | 0.9 | -0.0085
Cn1c(=O)oc2cc(S(=O)(=O)Nc3cccc(F)c3)ccc21 | x | x | x | x | 0.094
C=CCSc1ncc(C#N)c(N)n1 | x | x | x | x | -0.073
Cc1ccc2cc(CN(CCN3CCCC3)C(=O)Nc3ccc(F)cc3)c(=O)[nH]c2c1C | 6 | -4 | 0.9 | 1 | 0.25
COc1ccc(N2CCN(C(c3nnnn3CCc3ccccc3)C(C)C)CC2)cc1 (stereo not given) | 20 | 15 | 0.8 | 0.8 | -1.9
Cc1noc(/C=C/N(C)C)c1S(=O)(=O)NC1CCCCC1 | 30 | 26 | 0.7 | 0.7 | -0.73
CCCCCCNc1nc(NCc2ccco2)nc(OCC)n1 | 79* | 71* | 0.2 | 0.3 | -7.2*
N#Cc1nc(Cc2cccc3ccccc23)oc1NCc1ccco1 | 40 | 43 | 0.6 | 0.6 | -2.7
Cc1ccc(Cn2nnc3c(=O)n(Cc4cc(C)ccc4C)cnc32)cc1 | x | x | x | x | -0.57
O=P(CCCCCCCCCP(=O)(c1ccccc1)c1ccccc1)(c1ccccc1)c1ccccc1 | 99* | 80* | 0 | 0.2 | -9.6*
COc1ccc(C2C(C#N)=C(SC)NC3=C2C(=O)CC(C)(C)C3)cc1 (stereo not given) | 73* | 50 | 0.3 | 0.5 | x
CC1=C(C(=O)OCC(C)C)C(c2ccccc2Cl)NC(=O)N1C (stereo not given) | 84* | 98* | 0.2 | 0 | -2.2
O=c1c([N+](=O)[O-])c(N2CCCCC2)c2ccccc2n1-c1ccccc1 | -12 | -9 | 1.1 | 1.1 | -0.59
SMILES | CYP2C9 inh | CYP2C19 inh | CYP2C9 activ | CYP2C19 act | Cav32 inh
O=C1CCCc2oc3ccc(O)cc3c21 | x | x | x | x | 0.024
Clc1ccccc1Cn1nnc2c(N3CCCC3)ncnc21 | -122 | 99* | 2.2* | 0 | -0.22
O=C(c1ccccc1)c1ccc(CN2C(=O)c3ccccc3C2=O)o1 | 85* | 91* | 0.2 | 0.1 | -2.7
O=C1/C(=N/n2cnnc2)c2ccccc2N1Cc1ccccc1 | 26 | 63* | 0.7 | 0.4 | -0.56
Cc1ccsc1-c1nc(CSCC(=O)NCc2ccc3c(c2)OCO3)c(C)o1 | 79* | 46 | 0.2 | 0.5 | x
CCOC(=O)c1ccc(N2C(=O)c3n[nH]c(C)c3C2c2ccccn2)cc1 (stereo not given) | 69* | 42 | 0.3 | 0.6 | x
COc1ccc(N/C=C/C(=O)c2ccc(C)cc2)c([N+](=O)[O-])c1 | x | x | x | x | -1.7
CCCC(c1nnnn1Cc1ccc(OC)cc1)N1CCN(c2ccccc2)CC1 (stereo not given) | 82* | 44 | 0.2 | 0.6 | x
C=CCOC(=O)C1=C[C@@H](c2ccc(C(F)(F)F)cc2)C[C@@H](OCc2ccc(CO)cc2)O1 | x | x | x | x | -0.65
